13 compounds from PubChem BioAssay (NCATS) can be followed below.

The subject of one test is CRL-7250. In words: Cytotoxic Profiling of Annotated Libraries Using Quantitative High-Throughput Screening (AID 1296008). Further: potency means the concentration at half of the fitted maximal effect. The note with it: Five cell lines viability, CellTiter-Glo ATP luminescence, 48-72 h; max response: active compounds read low. In a few lines:
(§1)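 Compounds were pin-transferred onto cells and incubated 48 or 72 hr at 37 degree Celsius, 95% humidity. CellTiter-Glo was added, plates sat 10 min at room temperature, then ATP-coupled luminescence was imaged as the viability read-out.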

For the next test, the system named is HEK293. The test is described as above. The note with it: Five cell lines viability, CellTiter-Glo ATP luminescence, 48-72 h; max response: active compounds read low. A digest of the protocol: as §1
In general terms: Cellular ATP, detected with luciferase, serves as a proxy for viable cell number.

The test system of test [1] is HaCat. The description is as above. The note with it: Five cell lines viability, CellTiter-Glo ATP luminescence, 48-72 h; max response: active compounds read low. A digest of the protocol: as §1
In the next test the test system is KB-3-1. Described as above. The note with it: Five cell lines viability, CellTiter-Glo ATP luminescence, 48-72 h; max response: active compounds read low. A digest of the protocol:
as §1

The subject of a further test is NIH3T3. Described as above. The note with it: Five cell lines viability, CellTiter-Glo ATP luminescence, 48-72 h; max response: active compounds read low. In a few lines: as §1
The subject of a further test is MCC-13. The test is described as follows: qHTS assay to identify novel small-molecules to repurpose for Merkel cell carcinoma treatment (AID 1296009). The note with it: MCC and control cell lines, CellTiter-Glo viability, 72 h; series mostly up to 46 µM. A digest of the protocol: (§2)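 Luminescence from CellTiter-Glo, read 10 min after addition at room temperature, reported viability following a 72 hr, 37 degree celsius treatment with NPC or MIPE compounds in titration; values normalized to plate controls.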
(In qHTS, concentration-response curves come from the screen itself.)

A further test has as its system MKL-1. Described as above. The note with it: MCC and control cell lines, CellTiter-Glo viability, 72 h; series mostly up to 46 µM. In a few lines:
as §2

The subject of test [2] is HACAT. The description is as above. The note with it: MCC and control cell lines, CellTiter-Glo viability, 72 h; series mostly up to 44.8 µM. In a few lines: as §2
The next test concerns HEK293T. The description is as above. Particulars: MCC and control cell lines, CellTiter-Glo viability, 72 h; at 44.8 µM (top of the series) unless noted. In a few lines:
as §2

A further test relates to MCC-26. The description is as above. Particulars: MCC and control cell lines, CellTiter-Glo viability, 72 h; series mostly up to 46 µM. In a few lines:
as §2

Each structure is given as a SMILES string. Where “and” joins values, the source holds several entries; their conditions need not be identical. Equal entries are not always repeated. Results filed as inconclusive are left out. A structure can be active in one record and inactive in another. Values without a mark were called inactive. Calls of active or inactive are those of the source. The call rests on the fitted dose curve; in most records, active means well fitted inhibition curve with a large enough effect; inconclusive means small, poorly fitted or top-dose-only effect; inactive means flat fitted curve, though single readings scatter.
Further: nearly all actives have a fitted effect of over 60% in size.
On the % scale 0 is the no-effect control and ±100 the full control effect.

Regarding `CN(C)c1nc(N(C)C)nc(N(C)C)n1`, the max response was -4.79% in the test on CRL-7250; -4.81% and -7.03% in the test with HEK293; -7.57% and -4.4% in the test with HaCat [1]; 0.844% and 0.45% in the test with KB-3-1; 1.4% and 1.9% in the test with NIH3T3. The compound was classed as inactive in the test with CRL-7250. The Potency result in the test with MCC-13 and in the test on MKL-1 was “inactive” each time.
Turning to `Cc1cc(C(C)(C)C)c(O)c(C)c1CC1=NCCN1`, the max response in the test on CRL-7250 was 4.59% and 1.76%; in the test on HEK293, -3.25%; in the test with HaCat [1], -9.17% and -0.1%; in the test with KB-3-1 it was 1.72% and -15.7%; in the test with NIH3T3 it was 3.71%. Moreover, the compound was called inactive with CRL-7250, in the test with HaCat [1], with NIH3T3 and in the test with HACAT [2]. Also, the Potency with HEK293 is 9.35 µM (active). Further, the Potency entry in the test on MCC-13 and with MKL-1 was “inactive” throughout.
Consider `Cc1cnc(C(=O)NCCc2ccc(S(=O)(=O)NC(=O)NC3CCCCC3)cc2)cn1`, for which the max response with CRL-7250 is 0.493%; in the test on HEK293, -14.8%; with HaCat [1], 0.0058%; with NIH3T3, 4.64% and -13.5%. Further, the compound was called inactive with CRL-7250, in the test on HaCat [1] and in the test on HACAT [2]. For the same compound, the Potency result in the test on MCC-13 and in the test with MKL-1 was “inactive” in each case.
For the compound `CC(C)(C)C(=O)Oc1ccc(S(=O)(=O)Nc2ccccc2C(=O)NCC(=O)O)cc1`, the max response in the test with CRL-7250 was 4.89%; with HEK293, -6.47%; in the test with HaCat [1] it was -9.37%; in the test on KB-3-1, -8.85%; in the test on NIH3T3, -7.41% and -3.91%. The result in the test on CRL-7250, in the test on HEK293, with HaCat [1], with KB-3-1, in the test on HACAT [2] and in the test on HEK293T was inactive. Moreover, the Potency result in the test with MCC-13 and in the test on MKL-1 was “inactive” throughout.
As to `NC(=O)OCC(COC(N)=O)c1ccccc1`, the max response was 2.98% and -7.95% with CRL-7250; -9.25% with HEK293; -0.687% in the test on NIH3T3. Besides, the compound was classed as inactive in the test with HEK293, in the test on HaCat [1], in the test on NIH3T3, in the test on HACAT [2] and in the test with HEK293T. In addition, the Potency result in the test with MCC-13, in the test on MCC-26 and in the test with MKL-1 was “inactive” throughout.
Regarding `CCC1(C)CC(=O)NC1=O` (stereo not drawn), the max response is 0.182% in the test on CRL-7250; -13.5% in the test with HaCat [1]; 7.96% and 9.28% in the test on KB-3-1. For the same compound, the compound was called inactive in the test on HEK293, in the test on HaCat [1], with NIH3T3, in the test with HACAT [2] and with HEK293T. Besides, the Potency entry in the test with MCC-13 and with MKL-1 was “inactive” in each case.
For the compound `Clc1ccc(C(c2ccccc2Cl)C(Cl)Cl)cc1` (stereo not drawn), the max response in the test with CRL-7250 was -3.27%; with HEK293, -1.26%; in the test with HaCat [1] it was -1.22%; with KB-3-1, -10.1% and -1.61%; in the test with NIH3T3, -2.6% and -1.15%. The compound was classed as inactive in the test with HaCat [1] and in the test with HACAT [2]. The Potency result in the test on MCC-13, in the test on MCC-26 and in the test on MKL-1 was “inactive” throughout.
Turning to `Cc1cc(C(C)(C)C)cc(C)c1CC1=NCCN1`, the max response is -1.37% and -2.32% in the test with CRL-7250; -19.6% and -11.6% with HEK293; 3.71% and 6.55% with KB-3-1; -2.36% with NIH3T3. The outcome in the test on HaCat [1] and in the test with HACAT [2] was “inactive; activator” throughout. For the same compound, in the test on NIH3T3, the compound was classed as inactive. Besides, the Potency entry in the test on MCC-13 and with MKL-1 was “inactive” throughout.
Take `CS(=O)(=O)Nc1ccc([N+](=O)[O-])cc1Oc1ccccc1`: the max response in the test with CRL-7250 was -4.36% and 1.83%; in the test with HEK293, -3.19%; in the test on HaCat [1] it was 1.46%; in the test on KB-3-1 it was 0.301% and -0.592%; with NIH3T3 it was 4.35% and -5.34%. Also, the Potency result with MCC-13, with MCC-26 and in the test on MKL-1 was “inactive” in each case.
`CN(C)C(=N)N=C(N)N`: the compound was called inactive with CRL-7250, with HEK293, with HaCat [1], in the test with HACAT [2] and in the test on HEK293T. The max response in the test with HEK293 was 2.32%; in the test with NIH3T3 it was -1.85% and 1.26%. Also, the Potency result with MCC-13, in the test on MCC-26 and in the test on MKL-1 was “inactive” throughout.
`CS(=O)(=O)CCNCc1ccc(-c2ccc3ncnc(Nc4ccc(OCc5cccc(F)c5)c(Cl)c4)c3c2)o1`: the call in the test with CRL-7250 was inactive. For the same compound, the Potency with HEK293 is 4.18 µM (active) and 6.68 µM (active) and 9.2 µM (active); with HaCat [1], 46.9 nM (active) and 266 nM (active). The max response in the test on KB-3-1 was 0.0192%; in the test with NIH3T3 it was -52.4%. In addition, the Potency entry in the test on MCC-13, with MCC-26 and with MKL-1 was “inactive” in each case.
As for `CN(CCOc1ccc(NS(C)(=O)=O)cc1)CCc1ccc(NS(C)(=O)=O)cc1`, the compound was classed as inactive in the test on CRL-7250, in the test on HEK293, with HaCat [1], in the test on NIH3T3, in the test on HACAT [2] and in the test with HEK293T. Besides, the max response in the test with HaCat [1] was 2.47%. Further, the Potency entry with MCC-13, in the test with MCC-26 and in the test on MKL-1 was “inactive” each time.
On to `CN1CCC(=C2c3ccccc3C=Cc3ccccc32)CC1`, for which the call in the test with CRL-7250, in the test with HaCat [1], in the test on NIH3T3 and in the test with HACAT [2] was inactive. Also, in the test on HEK293, the Potency was 10.6 µM (active). The figures for the max response in the test on HaCat [1] and with NIH3T3 were -1.05% and -0.507%, respectively. Also, the Potency entry in the test with MCC-13, in the test with MCC-26 and with MKL-1 was “inactive” in each case.
